From PubChem BioAssay (NCATS)
Inconclusive results are not listed. Activity calls are given as the source filed them. Unless noted, calls follow the shape of the dose curve; as a rule, active = well fitted curve in the direction sought with a large enough effect; inconclusive = small, poorly fitted or top-dose-only effect, or another doubt; inactive = no such curve, though single readings can be large; an effect the other way counts as inactive or inconclusive.

What was measured:
[1] = target: Cytochrome P450 1A2 (Homo sapiens) (UniProt P05177); assay: p450-cyp1a2 (AID 410; calls by dose curve; also: potency is read from the fitted curve at half-maximal effect)
Outline: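 Luminescent demethylation readout: Luciferin-ME (100uM, equal to Km) turned over by 20nM CYP1A2 for 60 min at room temperature after NADPH regeneration addition, following 10 min compound preincubation. Normalization used 57 uM furafylline as full inhibition.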

[2] = target: Glucocorticoid receptor (Homo sapiens) (UniProt P04150); assay: GR-GFP Redistribution (AID 450;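 active = compounds whose dose series gives a full or clear partial fitted curve of increased nuclear translocation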; also: potency is read from the fitted curve at half-maximal effect)
[3] = target: Glucocorticoid receptor (Homo sapiens) (UniProt P04150); assay: GR-EFC Redistribution (AID 451; calls by dose curve; also: potency is read from the fitted curve at half-maximal effect); details: CHO-K1 GR-EFC translocation, beta-gal luminescence, 2 h
Outline: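 CHO-K1 cells expressing nuclear EA and GR-ED fragments of b-gal; compounds titrated up to 46 uM final, 2 h at 37 C. GR nuclear translocation read as complemented b-gal luminescence after 1 h RT detection.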

[4] = target: Mitogen-activated protein kinase 10 (Mus musculus) (UniProt Q61831); assay: JNK3 AlphaScreen Assay (AID 530; active = well fitted curve in either direction with a large enough effect, not every such curve was filed as active;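 also: kinase came from lysate of stimulated human HepG2 cells; signal reports phosphorylation of biotinylated GST-cJun 1-79 at Ser73 with 10 µM ATP; series mostly up to about 57 µM; % is scaled to controls: 0 for no effect and ±100 for the full control effect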)
Outline: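 Activity was read by AlphaScreen after JNK3-containing HepG2 lysate (cytokine pre-activated) phosphorylated biotinylated GST-cJun with 10 uM ATP at room temperature. Phospho-Ser73 cJun antibody with Protein-A acceptor beads provided detection.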

[5] = target: 3',5'-cyclic-AMP phosphodiesterase 4B (Homo sapiens) (UniProt Q07343); assay: qHTS Assay for Inhibitors of PDE-IV (AID 607; active = well fitted activation curve with a large enough effect in the main read-out, with a control signal flat, not every such curve was filed as active; also: % of control where 0% means no effect)
Outline: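 HEK293 ACTOne cells with CNG channel (1000/well), endogenous PDE4; membrane potential dye, compounds up to 22.9 uM final. Fluorescence Ex 535/Em 590; RO 20-1724 (100 uM final) as reference.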

[6] = target: Cytochrome P450 2C9 (Homo sapiens) (UniProt P11712); assay: qHTS Assay for Inhibitors and Substrates of Cytochrome P450 2C9 (AID 883); also: nearly all actives have a fitted effect of over 60% in size; also: potency is read from the fitted curve at half-maximal effect
Outline: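 Signal: luciferase luminescence reporting luciferin produced by CYP2C9. Conditions: 10nM enzyme, Luciferin-H 100uM at KM, 25mM KPO4, 37C, 60 min NADPH-driven reaction. Reference: 57uM sulphaphenazole as 100% inhibition.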

[7] = target: Cytochrome P450 3A4 (Homo sapiens) (UniProt P08684); assay: qHTS Assay for Activators of Cytochrome P450 3A4 (AID 885); also: nearly all actives have a fitted effect of over 65% in size
Outline: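 Human CYP3A4 dealkylates Luciferin-PPXE to luciferin, which luciferase detection converts to light. Substrate was at its KM (25uM), buffer 200mM KPO4, reaction 60 min at RT.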

[8] = target: Cytochrome P450 2C19 (Homo sapiens) (UniProt P33261); assay: qHTS Assay for Inhibitors and Substrates of Cytochrome P450 2C19 (AID 899); also: potency is read from the fitted curve at half-maximal effect; nearly all actives have a fitted effect of over 60% in size
Outline: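 Signal comes from luciferase acting on luciferin released by CYP2C19-mediated hydroxylation of Luciferin-H EGE, 10uM (KM). Assay mix: 5nM enzyme, 50mM KPO4; 60 min at 37C with NADPH regeneration. Data normalized against 57uM ketoconazole.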

[9] = target: DNA dC->dU-editing enzyme APOBEC-3G (Homo sapiens) (UniProt Q9HC16); assay: qHTS for inhibitors of Vif-A3G interactions: Validation (AID 588379); also: 0% is about no effect
Outline: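 Yellow fluorescence (Ex 488, Em 500-530) of Vif-coexpressing HeLa A3G-eYFP cells, scanned by Acumen cytometer, reports blocked A3G degradation. Cells plated at 700/well overnight at 37 deg C before compound addition, then a further overnight compound incubation at 37 deg C.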

[10] = target: Cytochrome P450 3A4 (Homo sapiens) (UniProt P08684); assay: qHTS Assay for Inhibitors and Substrates of Cytochrome P450 3A4 (AID 884); also: nearly all actives have a fitted effect of over 50% in size; also: potency is read from the fitted curve at half-maximal effect
Outline: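 Luminescent readout of luciferin produced by CYP3A4 (20 nM) dealkylation of Luciferin-PPXE, 25 uM (its KM). NADPH-driven reaction ran 60 min at RT after 10 min compound preincubation; data scaled to 57 uM ketoconazole as 100% inhibition.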

[11] = target: Cytochrome P450 2D6 (Homo sapiens) (UniProt P10635); assay: qHTS Assay for Inhibitors and Substrates of Cytochrome P450 2D6 (AID 891);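 also: luciferin methyl ether substrate demethylated by CYP2D6 with NADPH regeneration; % is scaled to controls: 0 for no effect and ±100 for the full control effect; nearly all actives have a fitted effect of over 60% in size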
Outline: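 Luminescent read-out of luciferin formed by 5 nM human CYP2D6 demethylating 30 uM Luciferin-ME EGE (Km level) over 60 min at room temperature after NADPH regeneration addition. Data normalized to full inhibition by 1.43 uM quinidine.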

[12] = target: Androgen receptor (Homo sapiens) (UniProt P10275); assay: qHTS assay for small molecule agonists of androgen receptor signaling (AID 588515; active = well fitted curve in the direction sought with a large enough effect in the signal ratio, with a control signal flat; the % refers to the signal ratio; also: % is scaled to controls: 0 for no effect and ±100 for the full control effect); details: AR-UAS-bla HEK293, beta-lactamase ratio, agonist 16 h; stronger effect = higher value
Outline: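 Stimulation of an AR-responsive β-lactamase reporter in GripTite HEK293 cells was measured after 16 h compound exposure at 37 °C, via CCF4 fluorescence after 2 h RT. EC50 from Hill fits, normalized to R1881 at 30 nM.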

[13] = target: Androgen receptor (Homo sapiens) (UniProt P10275); assay: qHTS assay for small molecule antagonists of androgen receptor signaling (AID 588516; active = well fitted curve in the direction sought with a large enough effect in the signal ratio, with a control signal flat, not every such curve was filed as active; the % refers to the signal ratio; also: % is scaled to controls: 0 for no effect and ±100 for the full control effect)
Outline: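 AR-UAS-bla GripTite HEK 293 cells (2000/well) treated with compound titrations plus 10 nM R1881 for 16 h at 37C. Beta-lactamase read by CCF4 FRET (460/530 nm); IC50 from Hill fits, normalized to R1881 and DMSO control wells.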

[14] = target: Bile acid receptor (Homo sapiens) (UniProt Q96RI1); assay: qHTS assay for small molecule antagonists of farnesoid X receptor signaling (AID 588526; calls by dose curve; also: % is scaled to controls: 0 for no effect and ±100 for the full control effect)
Outline: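 Antagonist mode: titrated compounds tested against chenodeoxycholic acid stimulation (normalized to 50 uM CDCA and DMSO) in GeneBLAzer HEK293T cells for 16 h. Beta-lactamase read by CCF4 fluorescence; IC50 from Hill fits.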

[15] = target: Glucocorticoid receptor (Homo sapiens) (UniProt P04150); assay: qHTS assay for small molecule agonists of glucocorticoid receptor signaling (AID 588532; active = well fitted curve in the direction sought with a large enough effect in the signal ratio, with a control signal flat; the % refers to the signal ratio;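 also: 100% = dexamethasone at 0.1 µM and 0% = DMSO only wells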); details: HeLa MMTV-bla, beta-lactamase ratio, agonist, 18 h; stronger effect = higher value; percent of dexamethasone control, DMSO zero
Outline: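 HeLa GRE-bla reporter cells; 18 h compound exposure at 37 C; 2 h CCF4 loading at room temperature; fluorescence at 460 and 530 nm; EC50 by Hill equation.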

[16] = target: Peroxisome proliferator-activated receptor gamma (Homo sapiens) (UniProt P37231); assay: qHTS assay for small molecule antagonists of peroxisome proliferator-activated receptor gamma signaling (AID 588537; active = well fitted inhibition curve with a large enough effect in the signal ratio, with a control signal flat, not every such curve was filed as active; the % refers to the signal ratio;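 also: reporter cells co-stimulated with 50 nM rosiglitazone agonist during compound treatment; % of control where 0% means no effect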)
Outline: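 Fluorescence at 460 and 530 nm (405 nm excitation) reported beta-lactamase cleavage of CCF4 after 2 h room-temperature loading. HEK293 reporter cells in 1% charcoal/dextran-treated FBS had received compound and rosiglitazone for 16 h.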

[17] = target: Vitamin D3 receptor (Homo sapiens) (UniProt P11473); assay: qHTS assay for small molecule agonists of vitamin D receptor signaling (AID 588543; calls by dose curve;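 also: 0% = DMSO basal and 100% = reference agonist control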)
Outline: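 VDR-UAS-bla HEK293T cells, 2000/well, 2% charcoal-stripped FBS; compound titration 16 h at 37 C; CCF4 beta-lactamase ratio read. Normalized to 50 nM 1-alpha,25-dihydroxyvitamin D3 (100%) and DMSO; Hill fit gives EC50, efficacy.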

[18] = target: Thyroid hormone receptor beta (Homo sapiens) (UniProt P10828); assay: qHTS assay for small molecule agonists of thyroid hormone receptor beta signaling (AID 588545; calls by dose curve)
Outline: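 In this cell-based screen, titrated compounds act on HEK 293 cells held in medium with 2% charcoal/dextran FBS, NEAA and pyruvate for 18 hrs at 37 C. Responses are expressed relative to T3 (10 nM) as 100% and basal DMSO as 0%.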

[19] = qHTS assay for small molecule antagonists of retinoid X receptor alpha signaling (AID 588546; active = well fitted inhibition curve with a large enough effect in the signal ratio, with a control signal flat, not every such curve was filed as active; the % refers to the signal ratio); details: HEK293T RXRa-UAS-bla, beta-lactamase ratio, antagonist mode; measured here: W530 green channel, cytotoxicity proxy
Outline: (§1)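 Beta-lactamase reporter inhibition, read as CCF4 fluorescence ratio (ex 405, em 460/530 nm) after 2 h at RT. HEK293T UAS-bla cells, 2500/well, were stimulated with 9-cis-RA at 500 or 100 nM final alongside test compound for 18 h at 37 C.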

[20] = target: Retinoic acid receptor RXR-alpha (Homo sapiens) (UniProt P19793); assay: as above; details: HEK293T RXRa-UAS-bla, beta-lactamase ratio, antagonist mode
Outline: as §1

[21] = target: Thyroid hormone receptor beta (Homo sapiens) (UniProt P10828); assay: qHTS assay for small molecule antagonists of thyroid hormone receptor beta signaling (AID 588547; active = well fitted inhibition curve with a large enough effect in the signal ratio, with a control signal flat, not every such curve was filed as active; the % refers to the signal ratio); details: TR-UAS-bla HEK293, beta-lactamase ratio, antagonist mode, 18 h
Outline: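 TR-UAS-bla GripTite HEK293 cells in 2% charcoal/dextran FBS medium; compounds 0.59 nM to 92 uM with T3 at 0.4nM final, 18 h at 37 C. Beta-lactamase read by CCF4 fluorescence (460/530 nm); Hill fits gave IC50 and efficacy.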

[22] = qHTS assay for small molecule agonists of the antioxidant response element (ARE) signaling pathway (AID 651741; active = well fitted activation curve with a large enough effect in the signal ratio; the % refers to the signal ratio; also: potency is read from the fitted curve at half-maximal effect)
Outline: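 Stably integrated ARE-beta-lactamase reporter HepG2 cells; 16 h compound incubation, 37 C; LiveBLAzer FRET substrate 2 h at room temperature; fluorescence intensity.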

[23] = qHTS assay for small molecule activators of the nuclear factor-kappa B (NF-kB) signaling pathway (AID 651749; active = well fitted activation curve with a large enough effect in the signal ratio; the % refers to the signal ratio; also: series mostly up to about 77 µM; % of control where 0% means no effect); details: NF-kB-bla ME-180 cells, beta-lactamase FRET ratio, 16 h; stronger effect = higher value
Outline: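 In this qHTS format, compounds acting as activators increase NF-kB-driven beta-lactamase in ME-180 cells, measured as disrupted FRET after 16 hr exposure at 37C and 5% CO2.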

[24] = qHTS assay for environmental chemicals that activate the Aryl hydrocarbon Receptor (AhR) signaling pathway (AID 651777); details: 1A2-DRE human hepatoma cells, luciferase, 24 h; activation: stronger effect = higher value; also: % of control where 0% means no effect; nearly all actives have a fitted effect of over 15% in size
Outline: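 Human hepatoma 1A2-DRE cells stably carrying a DRE/CYP1A2 promoter–luciferase reporter, 1,200 cells/well, exposed to compound 24 hr at 37 C. Luciferase read by One-Glo luminescence after 30 min at room temperature; increased signal marks AhR activation.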

[25] = target: Peroxisome proliferator-activated receptor alpha (Homo sapiens) (UniProt Q07869); assay: qHTS assay for small molecule agonists of the peroxisome proliferator-activated receptor alpha (PPARalpha) signaling pathway (AID 651778); details: PathHunter PPARalpha complementation, chemiluminescence, 6 h; max response: stronger effect = higher value; also: % of control where 0% means no effect
Outline: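 Enzyme-fragment complementation assay in which ligand-bound PPARalpha translocates and forms an active enzyme that generates chemiluminescence. Cells were plated overnight, exposed to compound for 6 hr at 37 C, and then given detection reagent for 60 min at room temperature.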

[26] = qHTS assay for small molecule agonists of the antioxidant response element (ARE) signaling pathway measured by Nrf2-dependant transcriptional activity (AID 720636; active = well fitted curve in the direction sought with a large enough effect in the repeat runs; an effect the other way counts as inactive or inconclusive; also: % of control where 0% means no effect)
Outline: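 ARE-luc HepG2 cells carrying an Nrf2-responsive luciferase reporter, in medium with 1% dialyzed FBS, exposed to compound for 16 hr at 37 C, 5% CO2. Luminescence read 30 min after ONE-Glo addition.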

[27] = qHTS assay for cell viability of HEK293 cells (AID 743288); details: ATP luminescence (CellTiter-Glo), 18 h; max response: stronger effect = lower value; also: % is scaled to controls: 0 for no effect and ±100 for the full control effect; nearly all actives have a fitted effect of over 50% in size
Outline: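 Steps: plate 2,000 parental HEK293 cells per well; incubate ≥5 h, 37 C; add compounds in DMSO; incubate 18 h, 37 C; add CellTiter-Glo; wait 30 min at room temperature; read luminescence.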

[28] = qHTS assay for cell viability of the p53RE-bla HCT-116 cell line (AID 743292); also: % is scaled to controls: 0 for no effect and ±100 for the full control effect; nearly all actives have a fitted effect of over 55% in size
Outline: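 CellSensor p53RE-bla HCT-116 cells (4,000/well) pre-incubated 5 h at 37 C, then exposed to compounds in DMSO for 16 h at 37 C. Viability read as ATP content by CellTiter-Glo luminescence after 30 min at room temperature.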

[29] = target: Nuclear receptor subfamily 1 group I member 2 (Rattus norvegicus) (UniProt Q9R1A7); assay: qHTS assay for small molecule activators of the rat pregnane X receptor (rPXR) signaling pathway (AID 651751; call rule not given here; also: 0% is about no effect); details: rPXR reporter cells, luciferase (One-Glo), 24 h
[30] = qHTS assay for small molecule activators of the human pregnane X receptor (PXR) signaling pathway (AID 720659; call rule not given here; also: 0% is about no effect)

Chain of Cytochrome P450 1A2 (Homo sapiens) (P05177 whole entry, looked up): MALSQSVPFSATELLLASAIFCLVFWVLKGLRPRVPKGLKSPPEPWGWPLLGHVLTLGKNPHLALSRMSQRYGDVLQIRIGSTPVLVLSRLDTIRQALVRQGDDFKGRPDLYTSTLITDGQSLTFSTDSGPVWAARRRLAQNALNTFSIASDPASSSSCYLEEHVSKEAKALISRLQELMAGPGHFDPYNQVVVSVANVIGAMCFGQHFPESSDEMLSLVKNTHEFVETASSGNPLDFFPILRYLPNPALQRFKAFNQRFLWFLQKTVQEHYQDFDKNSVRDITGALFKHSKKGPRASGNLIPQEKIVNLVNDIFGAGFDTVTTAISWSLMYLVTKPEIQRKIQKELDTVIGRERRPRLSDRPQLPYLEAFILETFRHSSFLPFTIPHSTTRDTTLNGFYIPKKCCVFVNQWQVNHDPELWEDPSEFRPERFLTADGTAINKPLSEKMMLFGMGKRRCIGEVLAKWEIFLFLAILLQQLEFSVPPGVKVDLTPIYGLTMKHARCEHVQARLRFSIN
Chain of 3',5'-cyclic-AMP phosphodiesterase 4B (Homo sapiens) (Q07343 whole entry, looked up): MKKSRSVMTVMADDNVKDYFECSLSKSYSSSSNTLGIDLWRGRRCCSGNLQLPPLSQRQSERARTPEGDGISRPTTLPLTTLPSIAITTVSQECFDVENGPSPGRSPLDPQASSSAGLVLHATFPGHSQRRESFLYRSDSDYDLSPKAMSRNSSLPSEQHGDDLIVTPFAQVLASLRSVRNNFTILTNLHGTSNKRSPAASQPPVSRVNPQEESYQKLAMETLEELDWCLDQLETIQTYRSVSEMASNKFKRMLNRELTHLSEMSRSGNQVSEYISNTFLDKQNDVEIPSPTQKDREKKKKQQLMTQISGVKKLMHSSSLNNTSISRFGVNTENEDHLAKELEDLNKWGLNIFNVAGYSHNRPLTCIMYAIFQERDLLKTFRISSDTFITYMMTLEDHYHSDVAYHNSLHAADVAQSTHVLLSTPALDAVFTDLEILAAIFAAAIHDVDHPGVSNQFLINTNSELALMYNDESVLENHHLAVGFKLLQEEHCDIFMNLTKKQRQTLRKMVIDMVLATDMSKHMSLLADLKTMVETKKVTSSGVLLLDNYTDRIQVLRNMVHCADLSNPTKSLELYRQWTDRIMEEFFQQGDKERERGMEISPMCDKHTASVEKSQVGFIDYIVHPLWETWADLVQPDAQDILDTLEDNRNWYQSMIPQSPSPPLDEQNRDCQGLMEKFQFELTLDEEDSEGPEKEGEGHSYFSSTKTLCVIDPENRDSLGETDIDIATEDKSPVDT
Chain of Cytochrome P450 3A4 (Homo sapiens) (P08684 whole entry, looked up): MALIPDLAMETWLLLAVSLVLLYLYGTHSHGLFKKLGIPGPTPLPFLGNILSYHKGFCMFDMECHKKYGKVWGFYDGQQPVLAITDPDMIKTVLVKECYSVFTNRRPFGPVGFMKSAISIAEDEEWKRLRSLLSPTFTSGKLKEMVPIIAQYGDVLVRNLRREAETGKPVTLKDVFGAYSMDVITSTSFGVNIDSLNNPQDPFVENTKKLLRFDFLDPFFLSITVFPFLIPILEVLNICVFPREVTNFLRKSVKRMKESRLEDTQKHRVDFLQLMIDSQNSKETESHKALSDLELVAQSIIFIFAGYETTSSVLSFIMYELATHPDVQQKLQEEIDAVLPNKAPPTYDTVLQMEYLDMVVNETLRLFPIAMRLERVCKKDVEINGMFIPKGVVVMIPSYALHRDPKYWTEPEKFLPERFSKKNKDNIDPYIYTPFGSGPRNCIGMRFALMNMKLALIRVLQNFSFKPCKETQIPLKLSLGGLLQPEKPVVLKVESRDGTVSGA
Chain of Cytochrome P450 2C19 (Homo sapiens) (P33261 whole entry, looked up): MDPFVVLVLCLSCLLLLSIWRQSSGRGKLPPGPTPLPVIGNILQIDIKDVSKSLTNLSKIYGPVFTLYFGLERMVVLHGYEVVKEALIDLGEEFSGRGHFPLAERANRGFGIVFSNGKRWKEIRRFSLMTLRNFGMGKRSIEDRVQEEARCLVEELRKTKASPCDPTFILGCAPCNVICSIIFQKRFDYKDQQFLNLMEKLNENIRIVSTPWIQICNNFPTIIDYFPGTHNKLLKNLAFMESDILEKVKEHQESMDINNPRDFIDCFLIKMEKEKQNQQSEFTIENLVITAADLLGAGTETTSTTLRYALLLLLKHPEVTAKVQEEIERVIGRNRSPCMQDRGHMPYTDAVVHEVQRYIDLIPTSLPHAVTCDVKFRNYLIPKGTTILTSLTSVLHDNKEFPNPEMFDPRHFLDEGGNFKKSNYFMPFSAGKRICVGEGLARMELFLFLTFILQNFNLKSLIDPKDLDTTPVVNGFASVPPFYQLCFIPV
Chain of Cytochrome P450 2C9 (Homo sapiens) (P11712 whole entry, looked up): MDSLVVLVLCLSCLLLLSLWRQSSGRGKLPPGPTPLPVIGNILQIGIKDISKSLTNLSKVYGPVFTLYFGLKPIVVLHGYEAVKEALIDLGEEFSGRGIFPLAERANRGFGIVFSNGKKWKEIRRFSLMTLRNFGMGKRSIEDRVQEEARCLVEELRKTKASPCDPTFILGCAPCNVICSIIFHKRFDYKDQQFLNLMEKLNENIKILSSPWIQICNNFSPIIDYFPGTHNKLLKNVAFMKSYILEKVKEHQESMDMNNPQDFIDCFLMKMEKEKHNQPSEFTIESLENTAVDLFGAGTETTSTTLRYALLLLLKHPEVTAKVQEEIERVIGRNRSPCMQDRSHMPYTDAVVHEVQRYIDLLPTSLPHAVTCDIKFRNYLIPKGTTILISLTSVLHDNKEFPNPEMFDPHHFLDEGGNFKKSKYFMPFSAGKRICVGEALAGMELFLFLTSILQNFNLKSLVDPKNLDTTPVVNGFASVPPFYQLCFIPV
Chain of DNA dC->dU-editing enzyme APOBEC-3G (Homo sapiens) (Q9HC16 whole entry, looked up): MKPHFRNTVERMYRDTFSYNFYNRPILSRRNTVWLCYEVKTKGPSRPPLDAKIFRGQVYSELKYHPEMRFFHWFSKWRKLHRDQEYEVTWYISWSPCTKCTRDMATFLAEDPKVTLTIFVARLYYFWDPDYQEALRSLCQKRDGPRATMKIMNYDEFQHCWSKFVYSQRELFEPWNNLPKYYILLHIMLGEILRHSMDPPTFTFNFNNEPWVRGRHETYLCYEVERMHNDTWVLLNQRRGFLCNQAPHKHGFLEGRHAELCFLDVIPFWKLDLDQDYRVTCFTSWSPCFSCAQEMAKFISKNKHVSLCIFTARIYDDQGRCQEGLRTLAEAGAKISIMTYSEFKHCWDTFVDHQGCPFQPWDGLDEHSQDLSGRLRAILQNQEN
Chain of Glucocorticoid receptor (Homo sapiens) (P04150 whole entry, looked up, the tested form may be a part): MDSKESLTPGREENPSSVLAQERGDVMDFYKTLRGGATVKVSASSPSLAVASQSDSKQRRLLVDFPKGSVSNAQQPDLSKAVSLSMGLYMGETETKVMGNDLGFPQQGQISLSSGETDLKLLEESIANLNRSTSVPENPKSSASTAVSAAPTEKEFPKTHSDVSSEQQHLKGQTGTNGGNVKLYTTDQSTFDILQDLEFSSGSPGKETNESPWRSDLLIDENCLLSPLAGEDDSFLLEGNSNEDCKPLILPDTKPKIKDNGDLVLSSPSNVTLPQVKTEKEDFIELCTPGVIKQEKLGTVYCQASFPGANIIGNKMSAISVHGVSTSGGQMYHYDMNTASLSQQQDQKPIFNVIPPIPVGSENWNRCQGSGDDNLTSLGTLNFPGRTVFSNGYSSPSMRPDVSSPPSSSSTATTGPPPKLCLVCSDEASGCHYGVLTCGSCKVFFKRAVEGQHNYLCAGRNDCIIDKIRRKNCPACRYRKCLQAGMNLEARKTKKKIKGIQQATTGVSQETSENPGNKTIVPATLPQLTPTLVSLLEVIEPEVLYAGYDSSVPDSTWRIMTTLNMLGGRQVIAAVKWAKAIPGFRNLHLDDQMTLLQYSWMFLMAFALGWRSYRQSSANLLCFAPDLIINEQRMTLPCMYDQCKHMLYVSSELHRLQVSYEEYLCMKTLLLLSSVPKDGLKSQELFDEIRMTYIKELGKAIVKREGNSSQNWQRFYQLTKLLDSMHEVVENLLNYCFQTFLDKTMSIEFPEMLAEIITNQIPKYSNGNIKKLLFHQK
Chain of Thyroid hormone receptor beta (Homo sapiens) (P10828 whole entry, looked up): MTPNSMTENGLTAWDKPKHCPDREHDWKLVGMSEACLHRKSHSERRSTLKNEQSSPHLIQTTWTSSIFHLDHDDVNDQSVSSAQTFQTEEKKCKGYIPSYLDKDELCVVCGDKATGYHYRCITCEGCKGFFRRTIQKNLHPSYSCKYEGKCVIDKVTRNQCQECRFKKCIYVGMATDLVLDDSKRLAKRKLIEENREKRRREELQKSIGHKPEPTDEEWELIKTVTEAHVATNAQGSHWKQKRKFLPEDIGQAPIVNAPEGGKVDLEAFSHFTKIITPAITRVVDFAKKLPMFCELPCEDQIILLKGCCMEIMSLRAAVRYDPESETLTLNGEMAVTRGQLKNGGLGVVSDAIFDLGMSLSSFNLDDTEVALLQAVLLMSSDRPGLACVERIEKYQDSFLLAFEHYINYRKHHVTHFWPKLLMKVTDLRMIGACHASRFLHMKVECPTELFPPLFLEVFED
Chain of Cytochrome P450 2D6 (Homo sapiens) (P10635 whole entry, looked up): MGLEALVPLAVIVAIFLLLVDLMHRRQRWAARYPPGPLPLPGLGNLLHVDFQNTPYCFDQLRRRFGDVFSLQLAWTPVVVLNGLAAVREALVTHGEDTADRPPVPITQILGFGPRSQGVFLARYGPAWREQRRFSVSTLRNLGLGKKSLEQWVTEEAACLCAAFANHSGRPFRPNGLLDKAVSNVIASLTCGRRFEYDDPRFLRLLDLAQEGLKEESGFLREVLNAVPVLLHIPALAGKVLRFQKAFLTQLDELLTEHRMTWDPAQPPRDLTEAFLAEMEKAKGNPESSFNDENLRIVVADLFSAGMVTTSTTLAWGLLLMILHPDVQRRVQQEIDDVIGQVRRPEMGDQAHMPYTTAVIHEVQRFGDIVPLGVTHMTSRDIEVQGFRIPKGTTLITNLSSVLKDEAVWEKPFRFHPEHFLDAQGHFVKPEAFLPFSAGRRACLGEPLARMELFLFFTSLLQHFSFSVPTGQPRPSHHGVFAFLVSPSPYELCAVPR

O=c1c(O)c(-c2ccc(O)cc2)oc2cc(O)ccc12
inactive: Potency [2] > 46 µM | Potency [3] > 46 µM | Potency [4] | Potency [5] | Potency [7] | outcome [9]
active: Potency [1] 0.1 µM | Potency [6] 10 µM | Potency [8] 15.8 µM

COc1cc(O)c2c(=O)cc(-c3ccccc3)oc2c1
inactive: Potency [2] > 46 µM | Potency [3] > 46 µM | Potency [4] | Potency [7] | Potency [11] | outcome [9]
active: Potency [1] 0.0251 µM | Potency [10] 10 µM | Potency [8] 0.398 µM

COc1cccc2oc(-c3ccc(O)cc3)cc(=O)c12
active: Potency [1] 0.398 µM | Potency [6] 12.6 µM | Potency [10] 15.8 µM | Potency [8] 10 µM
inactive: Potency [2] > 46 µM | Potency [3] > 46 µM | Potency [4] | Potency [7] | outcome [9]

COc1cc2ccc(=O)oc2c(O)c1OCC=C(C)C
inactive: Potency [2] > 46 µM | Potency [3] > 46 µM | Potency [4] | Potency [5] | Potency [7] | outcome [9]
active: Potency [1] 1.58 µM | Potency [8] 10 µM

COc1cc2oc(-c3ccccc3)cc(=O)c2cc1O
active: Potency [1] 1 µM
inactive: Potency [2] > 46 µM | Potency [3] > 46 µM | Potency [4] | Potency [5] | Potency [6] | Potency [10] | outcome [9]

C=C1CC[C@H]2C(C)(C)[C@H](O)CC[C@]2(C)[C@@H]1COc1ccc2ccc(=O)oc2c1
inactive: Potency [2] > 46 µM | Potency [3] > 46 µM | Potency [4] | Potency [11]
active: Potency [1] 31.6 µM | Potency [6] 3.98 µM | Potency [8] 6.31 µM

CC1(C)CCC(C)(C)c2cc(C(=O)Nc3ccc(C(=O)O)cc3)ccc21
inactive: Potency [2] > 46 µM | Potency [3] > 46 µM | Potency [5] | outcome [9] | activation [12] -12.7% | outcome [13] | Potency [14] | activation [15] -10.3% | Potency [16] | outcome [17] | outcome [18] | max response [20] -51.1% | activity change % (negative = inhibition) [21] 15.7% | activation [23] 1.76% | activation [24] -0.1% | max response [25] 0.0193% | Potency [26] | max response [27] 1.87% | Potency [28] | max response [29] -9.44% | outcome [30]
active: Potency [1] 31.6 µM | Potency [22] 61.1 µM
2.34%: max response [19]
